# Screens deposited in PubChem by National Center for Advancing Translational Sciences (NCATS).
# Only a selection was taken, and hits are over-represented in it overall.
# 12-LOX inh: blocks human arachidonate 12S-lipoxygenase; P18054; purified 12hLO, xylenol orange hydroperoxide absorbance; Potency, µM (top dose mostly 108 µM), for the others: at the top dose activity change, negative = inhibition, actives largely listed as inhibitors; 580,000 compounds, 1.1% hits; also: % is scaled to controls: 0 for no effect and ±100 for the full control effect
#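 Hydroperoxide product was detected by ferrous iron/xylenol orange as the 573 to 405 nm absorbance ratio. Arachidonic acid at 40 uM (final) was turned over for 30 min at room temperature by 150 nM human 12hLO, pH 7.0 Hepes buffer, after 15 min compound preincubation.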
# Sfp PPTase inh: inhibitors of Bacillus subtilis Sfp phosphopantetheinyl transferase; Q9F4F7; Biochemical Sfp PPTase activity, qHTS; Potency, µM, inactives show largest response in the series, negative = inhibition, hits mostly inhibitors; 310,000 compounds, 3.5% hits;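 also: the enzyme is Sfp with the accession as filed and its product quenches rhodamine fluorescence; 0% = enzyme reaction without inhibitor and -100% = no enzyme wells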
#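 Compounds were incubated with enzyme (final 15 nM) for 15 min at room temperature before substrate addition started the reaction. Fluorescence at 525 nm excitation, 598 nm emission was recorded immediately and after 30 minutes.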
# GRP78 ERSR act: inducers of ER stress response in human glioma cells; U87-MG GRP78 promoter luciferase reporter, 16 h; Potency, µM, for inactives: at the top dose activation, most hits filed as activators; 420,000 compounds, 0.02% hits; AID 602332; also: series mostly up to about 76 µM; % of control where 0% means no effect; nearly all actives have a fitted effect of over 35% in size
#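 Stably transfected U87-MG glioma cells carrying a GRP78-based luciferase sensor; 16 h compound incubation. Luminescence end-point read 10 min after Bright-Glo addition at room temperature.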
# VDR inhibitor: inhibitors of human vitamin D receptor; 400,000 compounds, 0.93% hits; Potency, µM, for the others: max response, negative = inhibition, most hits filed as inhibitors; P11473; VDR-SRC2-3 peptide fluorescence polarization, 2 h; AID 504847; also: % is scaled to controls: 0 for no effect and ±100 for the full control effect
#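 Reagent solutions, kept cold and dark, are dispensed first; compounds are then pinned in at 23 nl, plates briefly spun, and incubated 2 h at ambient temperature. Inhibition of VDR–SRC2-3 peptide binding is read by fluorescence polarization.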
# G9a block: inhibitors of human histone lysine methyltransferase G9a; Q96KQ7; G9a H3K9 monomethylation, AlphaScreen, 2 h; Potency, µM (doses to about 102 µM), inactives show top-dose activity, negative = inhibition, usual class: inhibitors; 350,000 compounds, 8.8% hits; also: % is scaled to controls: 0 for no effect and ±100 for the full control effect; nearly all actives have a fitted effect of over 75% in size
# Target sequence (Q96KQ7 913-1193 limits assumed): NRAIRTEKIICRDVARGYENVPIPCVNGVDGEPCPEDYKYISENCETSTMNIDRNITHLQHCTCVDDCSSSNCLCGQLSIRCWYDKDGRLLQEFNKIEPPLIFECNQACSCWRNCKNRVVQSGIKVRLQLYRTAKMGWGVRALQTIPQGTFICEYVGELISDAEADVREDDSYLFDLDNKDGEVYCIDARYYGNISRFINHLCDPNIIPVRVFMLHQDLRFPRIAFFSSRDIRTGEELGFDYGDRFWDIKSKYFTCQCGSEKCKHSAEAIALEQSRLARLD
#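 Readings reflect AlphaScreen signal from monomethyl-H3K9 antibody detection. HMT at 20 nM; substrate b-H3K9 500 nM; cofactor SAM 20 uM; 2 h RT reaction; compounds tested as titrations in qHTS with 15 min preincubation.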
# Active calls of the source: *; ? = inconclusive; nt = not tested or not shown; ! = not active in a repeat; [ ] = dose if it differs, or a comment. Calls follow the shape of the dose curve; as a rule, active = well fitted curve in the direction sought with a large enough effect; inconclusive = small, poorly fitted or top-dose-only effect, or another doubt; inactive = no such curve, though single readings can be large; an effect the other way counts as inactive or inconclusive. Potency is read from the fitted curve at half-maximal effect.
SMILES,12-LOX inh,Sfp PPTase inh,GRP78 ERSR act,VDR inhibitor,G9a block
CCCCN(CCCC)S(=O)(=O)c1nc(C)c(Cl)c(C)c1C#N,-37.9%,nt,nt,nt,nt
Cc1ccc(-c2n[nH]c(=S)n2/N=C/c2cccn2C)cc1,25.1µM*,0.4%,-3.4%,6.4%,1.12µM*
O=C(CNCCC1=CCCCC1)Nc1ccccc1N1CCCCC1,?,?,-1.8%,?,1.78µM*
OC(C#CCN1CCCCCC1)(c1ccccc1)c1cccnc1 (configuration not stated),0.0%,-16.2%,4.5%,15.4%,17.8µM*
CN=C(Nc1cc(Cl)ccc1Cl)SC1CC(=O)N(c2ccc(C(=O)OC)cc2)C1=O (configuration not stated),-7.7%,28.0%,-0.9%,-1.1%,50.1µM*
Cc1ccc(/C=N/N2CCN(c3ccccn3)CC2)cc1,-18.4%,-1.6%,2.1%,2.3%,?
Cc1ccc(NC(=O)Cn2c(-c3ccc(Cl)cc3)nc(C)c(CCO)c2=O)cc1,-6.6%,nt,nt,nt,nt
Cc1ccc(NC(=O)c2sc3nc(CCl)[nH]c(=O)c3c2C)c(C)c1,-22.2%,3.4%,2.1%,2.1%,35.5µM*
C=CCNc1oc(-c2ccc(OCC)cc2)nc1C#N,11.0%,3.0%,7.3%,6.0%,1.9%[59 µM]
COc1ccc(CN(C)CC(O)COc2ccccc2)c(OC)c1OC (configuration not stated),-8.6%,nt,nt,nt,nt
OC(C#CCCN1CCCCC1)(c1ccccc1)c1ccccc1,?,-1.6%,-0.6%,-26.2%,nt
Cc1ccc(NC(=O)CCc2ncc(-c3ccc(F)cc3)o2)c(C)c1,0.3%,nt,nt,nt,nt
CCCn1nc(C(=O)OCC(=O)Nc2ccc(OCc3ccccc3)cc2)c2ccccc2c1=O,-27.4%,nt,nt,nt,nt
Cc1cccc(C)c1OCCNC(=O)COc1ccc2c(C)cc(=O)oc2c1,33.1%,nt,nt,nt,nt
O=C(C1=C(O)C(=O)N(c2nccs2)C1c1ccccc1)c1cc2ccccc2o1 (configuration not stated),?,5.01µM*,3.8%,-9.2%,3.55µM*
COc1cc(Nc2nc3ccccc3nc2C(=O)OCC(C)C)cc(OC)c1,5.5%,nt,nt,nt,nt
CC(=O)N1CCN(c2ncnc3sc(-c4ccccc4)cc23)CC1,-11.5%,11.9%,9.9%,-15.6%,1.7%[59 µM]
CCCCN1C(=O)C(NC(C)=O)c2cc(Br)ccc21 (configuration not stated),10.8%,-0.7%,0.0%,-14.3%,2.51µM*
CCc1nc2c(c(-c3ccc(Cl)cc3)n1)CN(C(=O)Nc1ccc(Cl)cc1)CC2,-19.0%,nt,nt,nt,nt
CN1CCN(c2ncc3nc(CCc4ccccc4)c(=O)n(CCc4ccccc4)c3n2)CC1,0.0%,-6.2%,-8.0%,3.1%,12.8%[0.501 µM]
CCOC(=O)c1cnc2ccc(C)cc2c1Nc1ccc(N(CC)CC)cc1,-4.0%,nt,-4.7%,-25.1%,4.47µM*
O=C(NCC1CC1)c1ccc(-n2ccnc2)c2ccoc12,10µM*,nt,-3.1%,nt,nt
NC(=O)c1cc(-c2ccccc2)nc(N2CCOCC2)n1,10.6%,10.2%,-6.0%,6.9%,21.0%[59 µM]
CN(Cc1ccc(-c2ccccc2)cc1)Cc1ccsc1,58.8%[176 µM],nt,nt,nt,nt
COc1cccc2sc(N(CCN(C)C)C(=O)/C=C/c3cccs3)nc12,1.2%,0.5%,-13.0%,-9.8%,15.8µM*
SMILES,12-LOX inh,Sfp PPTase inh,GRP78 ERSR act,VDR inhibitor,G9a block
Clc1ccc(C2=Nn3c(Cn4nnc5ccccc54)nnc3SC2)cc1,?,31.6µM*,-4.4%,79.4µM*,nt
Cc1cccc(CCNC(=O)c2ccc3c(Cl)c4c(nc3c2)CCCC4)c1,-4.2%,nt,nt,nt,nt
COc1ccc2oc(=O)c(S(=O)(=O)c3cccc(Cl)c3)cc2c1,-4.0%,nt,nt,nt,nt
CCc1ccc2nc(N(CCCN(C)C)C(=O)c3ccc(C(=O)c4ccccc4)cc3)sc2c1,?,56.2µM*,-11.1%,-15.1%,44.7µM*
CNC(=O)COC(=O)c1cc(-c2ccc(F)cc2)nc2ccccc12,11.3%,nt,nt,nt,nt
O=C(CSc1ccsc1[N+](=O)[O-])NCc1ccccc1,?,2.0%,0.9%,-17.2%,50.1µM*
Cc1ccc(CCNC(=O)CS(=O)(=O)Cc2nc(-c3ccc(C)cc3)oc2C)cc1,2.9%,nt,nt,nt,nt
CCn1cc(C#N)c(=O)n(Cc2nc(-c3ccc(F)cc3)no2)c1=O,-14.2%,nt,nt,nt,nt
Cc1cc(N)c2cc(NC(=O)Nc3ccc4nc(C)cc(N)c4c3)ccc2n1,?,7.94µM*,-4.5%,-4.3%,nt
CCOC(=O)c1sc(=S)n(-c2ccccc2)c1N,143.3%,?,-2.6%,-6.7%,?
CC1CCN(S(=O)(=O)c2ccc3c(c2)N(C)C(=O)CC(=O)N3C)CC1,-2.1%,-29.1%,-0.5%,4.4%,28.2µM*
CC(O)[C@@H](O)[C@H]1CNc2nc(N)[nH]c(=O)c2N1 (some centres not stated),nt,nt,nt,nt,3.55µM*
O=C(NC1CCCC1)N[C@@H]1C[C@H](Cn2cc(C3CC3)nn2)[C@@H](O)[C@H]1O,22.4µM*,nt,nt,nt,nt
COc1ccc(C(=O)NNC(=O)C(=O)N2CCCCC2)cc1OC,?,-4.6%,0.1%,-5.2%,?
COc1ccc(Cn2c(-c3ccc(OC)cc3)n[nH]c2=S)cc1,15.8µM*,-1.4%,-0.8%,1.0%,2.82µM*
Cc1c(NC(=O)c2cc3cc(F)ccc3[nH]2)c(=O)n(-c2ccccc2)n1C,-5.4%,nt,nt,nt,nt
Cc1ccc(C(=O)CC(C(=O)O)P(=O)(c2ccccc2)c2ccccc2)cc1 (configuration not stated),4.7%,17.8%,-0.7%,10.7%,70.8µM*
CCOc1ccc(C(=S)N2CCOCC2)cc1OC,30.2%,-13.0%,-0.9%,16.1%,?
CCCCCCC(=O)NCC(=O)OCC(=O)c1ccccc1,43.9%,10.5%,-4.2%,-11.4%,25.1µM*
S=C(Nc1ccc2c(c1)OCCO2)Nc1ccccc1Cl,?,17.8%,14.5%,-1.6%,79.4µM*
CCc1ccccc1NC(=O)C1CC1,0.794µM*,nt,nt,nt,nt
